# According to the supplement of paper PMC10849652:
# Targets with a hit are over-represented here; the source holds about 7,900 in all. About 0.6% of all pairs of compound and target were hits. A number with no mark means an inactive call.
# Columns and labels:
# Assay in all cases: log2 fold change, soluble protein after heating vs DMSO (PISA); higher = thermal stabilisation; K562 cells, 10 uM, 30 min; active = over 0.2 and 3.5 SD of the protein, either way, in both replicates (recomputed)
# ibrutinib = compound: C=CC(=O)N1CCC[C@@H](n2nc(-c3ccc(Oc4ccccc4)cc3)c3c(N)ncnc32)C1 [ibrutinib]
# Procedure, shortened: (§1)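 Aliquots of K562 cells (2×10^6 cells/mL) treated with 10 μM compound for 30 min were heated for 3 min over 48°C-58°C. After pooling and extraction in PBS with 0.5% NP-40 at 4°C, soluble protein from a 21,000xg, 90 min spin was quantified by TMTpro 16plex LC-MS/MS with channel sums equalised. Thermal stability is expressed against control samples, from duplicates, as a log2 fold change.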
# [1] = compound: CC(C)(O)CC(=O)NCCn1ccc2ncnc(Nc3ccc(Oc4cccc(C(F)(F)F)c4)c(Cl)c3)c21
# Procedure, shortened: as §1
# [2] = compound: CC(C)C1=C2N=C(C=C(N2N=C1)NCC3=CC=CC=C3)NCCCCCCN
# Procedure, shortened: as §1
# [3] = compound: CC1=C(C=C(C=C1)NC(=O)C2=CC(=CC=C2)C(C)(C)C#N)NC3=CC4=C(C=C3)N=CN(C4=O)C
# Procedure, shortened: as §1
# [4] = compound: CC1=CC=C(C=C1)SC2=C3C=C(SC3=CN=C2)C(=O)N
# Procedure, shortened: as §1
# Nexturastat A = compound: CCCCN(Cc1ccc(C(=O)NO)cc1)C(=O)Nc1ccccc1 [Nexturastat A]
# Procedure, shortened: as §1
# vemurafenib = compound: CCCS(=O)(=O)Nc1ccc(F)c(C(=O)c2c[nH]c3ncc(-c4ccc(Cl)cc4)cc23)c1F [vemurafenib]
# Procedure, shortened: as §1
# [5] = compound: CCCS(=O)(=O)Nc1ccc(F)c(C(=O)c2c[nH]c3ncc(Cl)cc23)c1F
# Procedure, shortened: as §1
# givinostat = compound: CCN(CC)Cc1ccc2cc(COC(=O)Nc3ccc(C(=O)NO)cc3)ccc2c1 [givinostat]
# Procedure, shortened: as §1
# barasertib = compound: CCN(CCCOc1ccc2c(Nc3cc(CC(=O)Nc4cccc(F)c4)[nH]n3)ncnc2c1)CCOP(=O)(O)O [barasertib]
# Procedure, shortened: as §1
# IRAK-1-4 Inhibitor I = compound: C1COCCN1CCN2C3=CC=CC=C3N=C2NC(=O)C4=CC(=CC=C4)[N+](=O)[O-] [IRAK-1-4 Inhibitor I]
# Procedure, shortened: as §1
# [6] = compound: CC(=O)c1cnc2ccc(-c3cc(Cl)c(O)c(Cl)c3)nc2c1N[C@H]1CC[C@H](CN(C)C)CC1
# Procedure, shortened: as §1
# ralimetinib = compound: CC(C)(C)Cn1c(N)nc2ccc(-c3[nH]c(C(C)(C)C)nc3-c3ccc(F)cc3)nc21 [ralimetinib]
# Procedure, shortened: as §1
# [7] = compound: CC(C)C[C@@H](C=O)NC(=O)[C@H](CC(C)C)NC(=O)[C@H](CC(C)C)NC(=O)OCc1ccccc1
# Procedure, shortened: as §1
# pinometostat = compound: CC(C)N(C[C@H]1O[C@@H](n2cnc3c(N)ncnc32)[C@H](O)[C@@H]1O)[C@H]1C[C@@H](CCc2nc3cc(C(C)(C)C)ccc3[nH]2)C1 [pinometostat]
# Procedure, shortened: as §1
# [8] = compound: CC1=C(C=C(C=C1)NC(=O)C2=CC(=CC=C2)N(C)C)NC(=O)C3=CC=C(C=C3)O
# Procedure, shortened: as §1
# [9] = compound: CC1=NC(=CC=C1)C2=C(N=C(N2)C(C)(C)C)C3=CC4=NC=CN=C4C=C3
# Procedure, shortened: as §1
# [10] = compound: CCCc1cc(C)[nH]c(=O)c1CNC(=O)c1cc(-c2ccnc(N3CCN(C)CC3)c2)cc2c1cnn2C(C)C
# Procedure, shortened: as §1
# [11] = compound: CC1=C(C2=C(C=C1)C(=O)C3=CC=CC=C3N2CCCN)C
# Procedure, shortened: as §1
# [12] = compound: CC1=C(C(CC(=O)N1)C2=CC=C(C=C2)C(F)(F)F)C(=O)NC3=C(C=C4C(=C3)C=NN4)F
# Procedure, shortened: as §1
# Sequence of UniProt P98170 (P98170 whole entry, looked up): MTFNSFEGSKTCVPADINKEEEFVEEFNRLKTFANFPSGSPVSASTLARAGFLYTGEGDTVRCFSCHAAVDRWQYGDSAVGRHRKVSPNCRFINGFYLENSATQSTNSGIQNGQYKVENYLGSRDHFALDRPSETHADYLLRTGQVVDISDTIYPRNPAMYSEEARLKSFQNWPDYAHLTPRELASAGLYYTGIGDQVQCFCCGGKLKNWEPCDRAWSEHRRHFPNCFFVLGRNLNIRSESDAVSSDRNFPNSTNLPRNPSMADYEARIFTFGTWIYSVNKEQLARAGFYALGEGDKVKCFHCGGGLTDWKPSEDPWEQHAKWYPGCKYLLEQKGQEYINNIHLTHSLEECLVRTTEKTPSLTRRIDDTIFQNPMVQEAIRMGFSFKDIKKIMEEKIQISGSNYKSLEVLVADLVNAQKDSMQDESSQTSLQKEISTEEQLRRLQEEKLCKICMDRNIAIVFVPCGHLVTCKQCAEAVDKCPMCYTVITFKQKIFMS
# Sequence of UniProt O75691 (O75691 whole entry, looked up): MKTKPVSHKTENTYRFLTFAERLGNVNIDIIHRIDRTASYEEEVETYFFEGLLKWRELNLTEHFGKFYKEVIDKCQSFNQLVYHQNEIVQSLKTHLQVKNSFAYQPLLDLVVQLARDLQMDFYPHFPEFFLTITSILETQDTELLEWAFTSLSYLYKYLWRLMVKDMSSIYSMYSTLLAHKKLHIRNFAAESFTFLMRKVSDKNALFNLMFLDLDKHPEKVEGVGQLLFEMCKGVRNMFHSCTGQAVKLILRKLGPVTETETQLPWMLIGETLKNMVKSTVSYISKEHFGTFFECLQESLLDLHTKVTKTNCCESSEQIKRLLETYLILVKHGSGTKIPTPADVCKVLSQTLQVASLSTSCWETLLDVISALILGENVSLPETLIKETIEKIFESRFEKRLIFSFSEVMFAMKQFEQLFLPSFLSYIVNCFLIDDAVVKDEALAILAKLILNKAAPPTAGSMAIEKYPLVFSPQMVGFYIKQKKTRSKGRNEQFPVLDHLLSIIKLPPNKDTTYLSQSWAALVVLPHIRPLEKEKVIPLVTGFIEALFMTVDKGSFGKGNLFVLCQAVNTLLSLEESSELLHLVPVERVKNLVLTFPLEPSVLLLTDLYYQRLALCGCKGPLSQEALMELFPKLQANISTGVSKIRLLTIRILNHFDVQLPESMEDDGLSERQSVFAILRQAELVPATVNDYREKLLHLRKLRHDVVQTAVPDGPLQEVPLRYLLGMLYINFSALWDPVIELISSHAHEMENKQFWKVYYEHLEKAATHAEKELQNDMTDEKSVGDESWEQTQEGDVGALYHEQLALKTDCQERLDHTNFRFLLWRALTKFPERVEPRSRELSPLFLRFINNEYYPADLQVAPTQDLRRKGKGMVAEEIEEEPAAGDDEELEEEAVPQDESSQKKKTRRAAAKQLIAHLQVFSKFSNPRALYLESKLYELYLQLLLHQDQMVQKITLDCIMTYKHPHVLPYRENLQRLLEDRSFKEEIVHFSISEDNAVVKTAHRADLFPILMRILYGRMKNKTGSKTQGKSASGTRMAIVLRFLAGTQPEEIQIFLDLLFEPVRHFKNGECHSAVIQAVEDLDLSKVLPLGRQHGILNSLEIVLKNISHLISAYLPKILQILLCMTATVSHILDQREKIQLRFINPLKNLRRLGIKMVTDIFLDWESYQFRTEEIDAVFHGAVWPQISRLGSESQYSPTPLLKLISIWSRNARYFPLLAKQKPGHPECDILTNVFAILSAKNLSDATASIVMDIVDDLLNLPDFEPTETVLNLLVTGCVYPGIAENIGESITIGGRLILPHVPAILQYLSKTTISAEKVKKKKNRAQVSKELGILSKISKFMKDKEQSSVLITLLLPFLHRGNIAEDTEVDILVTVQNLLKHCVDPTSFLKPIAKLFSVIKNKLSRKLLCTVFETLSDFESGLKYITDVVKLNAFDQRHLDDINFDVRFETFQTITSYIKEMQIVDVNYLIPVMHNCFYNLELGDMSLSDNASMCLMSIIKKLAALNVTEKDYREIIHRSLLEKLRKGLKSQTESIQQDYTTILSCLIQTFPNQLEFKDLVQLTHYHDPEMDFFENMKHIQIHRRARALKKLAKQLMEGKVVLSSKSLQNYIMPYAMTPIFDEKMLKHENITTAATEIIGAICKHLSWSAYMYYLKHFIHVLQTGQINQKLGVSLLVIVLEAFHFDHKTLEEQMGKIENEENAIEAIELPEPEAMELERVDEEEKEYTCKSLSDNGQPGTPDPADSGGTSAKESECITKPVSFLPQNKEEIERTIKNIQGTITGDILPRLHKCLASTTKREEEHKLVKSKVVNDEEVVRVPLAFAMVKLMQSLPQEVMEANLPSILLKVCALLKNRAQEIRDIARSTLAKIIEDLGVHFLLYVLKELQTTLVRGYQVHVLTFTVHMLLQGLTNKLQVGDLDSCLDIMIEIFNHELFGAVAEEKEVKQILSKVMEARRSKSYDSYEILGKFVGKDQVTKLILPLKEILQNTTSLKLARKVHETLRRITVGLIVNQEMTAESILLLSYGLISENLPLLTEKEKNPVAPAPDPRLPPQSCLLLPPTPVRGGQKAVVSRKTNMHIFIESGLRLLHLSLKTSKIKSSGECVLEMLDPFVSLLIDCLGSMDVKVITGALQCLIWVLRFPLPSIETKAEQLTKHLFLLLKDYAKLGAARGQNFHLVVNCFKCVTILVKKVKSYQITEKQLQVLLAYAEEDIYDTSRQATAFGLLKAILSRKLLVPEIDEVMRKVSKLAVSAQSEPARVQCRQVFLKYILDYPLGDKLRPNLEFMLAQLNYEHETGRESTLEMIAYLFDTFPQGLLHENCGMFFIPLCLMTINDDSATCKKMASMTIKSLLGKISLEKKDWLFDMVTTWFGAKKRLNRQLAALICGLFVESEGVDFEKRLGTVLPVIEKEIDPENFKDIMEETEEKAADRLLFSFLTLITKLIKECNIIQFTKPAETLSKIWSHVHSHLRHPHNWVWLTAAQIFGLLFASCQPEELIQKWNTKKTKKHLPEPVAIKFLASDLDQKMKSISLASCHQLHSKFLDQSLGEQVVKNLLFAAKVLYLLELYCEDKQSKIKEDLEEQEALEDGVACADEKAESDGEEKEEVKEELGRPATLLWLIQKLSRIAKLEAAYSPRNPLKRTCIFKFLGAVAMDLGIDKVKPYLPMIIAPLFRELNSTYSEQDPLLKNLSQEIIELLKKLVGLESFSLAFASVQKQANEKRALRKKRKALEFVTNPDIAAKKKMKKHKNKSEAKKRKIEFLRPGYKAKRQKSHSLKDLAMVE
# Sequence of UniProt Q9C035 (Q9C035 whole entry, looked up): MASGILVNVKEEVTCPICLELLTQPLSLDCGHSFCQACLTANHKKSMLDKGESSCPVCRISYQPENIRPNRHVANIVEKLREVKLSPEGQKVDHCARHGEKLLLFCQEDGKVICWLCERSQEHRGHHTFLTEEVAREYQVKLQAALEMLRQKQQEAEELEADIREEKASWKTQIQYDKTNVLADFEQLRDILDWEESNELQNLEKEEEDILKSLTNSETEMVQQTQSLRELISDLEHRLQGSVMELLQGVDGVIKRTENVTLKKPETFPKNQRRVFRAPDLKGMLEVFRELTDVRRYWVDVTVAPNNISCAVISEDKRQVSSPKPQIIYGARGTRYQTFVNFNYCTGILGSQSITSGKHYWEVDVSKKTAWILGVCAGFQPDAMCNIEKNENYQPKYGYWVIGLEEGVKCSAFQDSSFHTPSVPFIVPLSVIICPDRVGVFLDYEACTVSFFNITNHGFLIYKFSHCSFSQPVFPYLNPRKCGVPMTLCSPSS
# Sequence of UniProt O60784 (O60784 whole entry, looked up): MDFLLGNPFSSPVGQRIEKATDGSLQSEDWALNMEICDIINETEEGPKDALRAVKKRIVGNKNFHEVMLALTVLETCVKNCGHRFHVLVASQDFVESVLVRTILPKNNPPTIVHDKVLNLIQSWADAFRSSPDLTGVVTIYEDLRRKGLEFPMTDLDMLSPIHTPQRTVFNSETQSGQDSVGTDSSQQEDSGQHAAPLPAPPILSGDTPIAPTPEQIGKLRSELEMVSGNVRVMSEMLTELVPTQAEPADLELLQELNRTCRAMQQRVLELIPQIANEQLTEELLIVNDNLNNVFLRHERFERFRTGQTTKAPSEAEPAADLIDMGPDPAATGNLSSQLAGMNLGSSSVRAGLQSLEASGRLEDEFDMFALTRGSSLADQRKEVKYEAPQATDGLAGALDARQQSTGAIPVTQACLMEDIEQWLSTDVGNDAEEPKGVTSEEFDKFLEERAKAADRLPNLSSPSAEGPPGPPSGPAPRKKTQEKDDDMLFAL
# Sequence of UniProt P51668 (P51668 whole entry, looked up): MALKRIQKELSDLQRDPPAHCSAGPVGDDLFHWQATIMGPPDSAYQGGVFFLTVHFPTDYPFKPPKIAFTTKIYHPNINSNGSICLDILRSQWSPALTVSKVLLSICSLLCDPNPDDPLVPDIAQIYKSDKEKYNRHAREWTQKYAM
# Sequence of UniProt P21796 (P21796 whole entry, looked up): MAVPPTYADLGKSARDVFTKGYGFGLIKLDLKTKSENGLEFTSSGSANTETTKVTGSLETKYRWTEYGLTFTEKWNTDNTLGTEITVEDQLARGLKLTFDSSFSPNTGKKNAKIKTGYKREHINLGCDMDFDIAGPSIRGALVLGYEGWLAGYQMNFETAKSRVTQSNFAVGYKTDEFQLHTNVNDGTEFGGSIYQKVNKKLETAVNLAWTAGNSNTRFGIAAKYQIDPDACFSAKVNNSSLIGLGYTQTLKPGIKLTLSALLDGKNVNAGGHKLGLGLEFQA
# Sequence of UniProt Q86XT9 (Q86XT9 whole entry, looked up): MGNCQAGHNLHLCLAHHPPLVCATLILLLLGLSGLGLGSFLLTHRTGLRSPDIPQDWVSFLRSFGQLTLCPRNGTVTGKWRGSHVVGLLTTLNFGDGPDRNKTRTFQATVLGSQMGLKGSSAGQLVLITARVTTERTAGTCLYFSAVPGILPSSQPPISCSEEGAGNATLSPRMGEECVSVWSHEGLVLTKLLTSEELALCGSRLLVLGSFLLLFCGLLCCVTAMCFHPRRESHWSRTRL
# Sequence of UniProt Q629K1 (Q629K1 whole entry, looked up): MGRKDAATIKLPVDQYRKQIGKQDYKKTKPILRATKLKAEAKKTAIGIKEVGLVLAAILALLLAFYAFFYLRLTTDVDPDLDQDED
Target,log2 fold change (ibrutinib),log2 fold change [1],log2 fold change [2],log2 fold change [3],log2 fold change [4],log2 fold change (Nexturastat A),log2 fold change (vemurafenib),log2 fold change [5],log2 fold change (givinostat),log2 fold change (barasertib),log2 fold change (IRAK-1-4 Inhibitor I),log2 fold change [6],log2 fold change (ralimetinib),log2 fold change [7],log2 fold change (pinometostat),log2 fold change [8],log2 fold change [9],log2 fold change [10],log2 fold change [11],log2 fold change [12]
TXNRD1 isoform 7 (UniProt Q16881),-0.209,-0.069,-0.01,-0.567,-0.037,0.221,-0.123,0.049,0.403,0.041,,,,,,,,,,
TRPT1 isoform 4 (UniProt Q86TN4),,,-0.054,-1.08 (active),,,,,0.179,,0.11,-0.057,0.011,0.074,0.033,0.136,-0.008,0.029,,
TRIM5 (UniProt Q9C035),,-0.045,-0.176,-0.063,,0.033,-0.044,,0.119,,,0,0.094,0.391,,-0.197,,,0.047,
VPS72 isoform 2 (UniProt Q15906),0.119,-0.177,0.133,-0.051,0.05,-0.17,0.025,-0.028,-0.014,0.001,,0.033,-0.122,-0.117,,0.196,,-0.042,-0.473 (active),-0.092
TRIQK (UniProt Q629K1),0.007,-0.054,,-0.022,,-0.028,,,,-0.041,-0.059,,-0.011,-0.004,0.104,-0.007,-0.173,0.014,0.114,
WARS1 (UniProt G3V3P2),-0.036,,,-0.055,,,,,,-0.255,,,,,,,,,,
TMEM219 (UniProt Q86XT9),0.115,-0.015,0.007,0.021,0.02,0.311,0.172,-0.107,-0.029,-0.187,,0.083,,,,,,,-0.134,0.031
TUBA4A (UniProt C9JJQ8),-0.076,,,-0.019,0.022,,0.053,-0.065,,0.136,-0.203,,,,-0.121,,0.138,,-0.042,
TUT4 (UniProt Q5TAX3),-0.029,0,-0.219,-0.124,-0.081,0.449,-0.129,-0.008,0.069,0.027,0.078,,0.07,0.086,0.059,-0.106,-0.121,-0.124,0.104,0.158
UBE2J2 isoform 3 (UniProt Q8N2K1),0.086,-0.019,-0.185,-0.085,0.024,0.028,0.214,-0.027,0.009,0.006,,-0.017,,,,,,,0.02,
UTP20 (UniProt O75691),,-0.172,0.081,,0.037,0.755 (active),,-0.086,0.463,,,,,,,,,,0,
"WDR46, A0A0G2JJL1",0.054,0.269,0.003,-0.161,-0.229,0.194,-0.09,0.078,0.15,-0.248,-0.153,,,,0.325,,-0.254,0.19,-0.353,0.005
XRCC1 (UniProt P18887),,-0.368,-0.066,0.049,,0.429,,,0.01,,0.13,0.027,-0.115,0.432,0.41,0.063,-0.222,,-0.047,
XAB2 (UniProt Q9HCS7),,-0.138,,,,0.469,,,,,-0.036,,0.14,-0.041,0.181,-0.027,-0.034,0.168,,
TOM1 (UniProt O60784),0.093,-0.087,-0.22,0.058,,0.504 (active),,,-0.09,-0.039,0.058,,,,-0.032,,-0.022,-0.015,-0.236,
UBE2D1 (UniProt P51668),0.007,,-0.203,-0.08,0.021,,0.156,0.097,-0.035,0.047,,0.005,0.003,-0.058,,0.029,,-0.004,0.117,0.028
TTC26,0.035,,,,,,-0.598 (active),,,-0.139,,,0.204,-0.211,,0.116,,,0.062,
VDAC1 (UniProt P21796),,0.021,0.058,-0.025,0.025,-0.028,0.015,0.018,-0.001,-0.017,0.07,0.02,-0.035,-0.039,-0.032,0.02,0.012,-0.005,-0.016,-0.009
WARS1 (UniProt G3V5U1),-0.158,0.156,,-0.795,,0.136,,,,-0.007,0.01,,,,0.031,,-0.638,-0.118,,
TMEM104 (UniProt Q8NE00),,0.009,-0.473 (active),,-0.015,-0.046,,-0.173,-0.012,,-0.039,0.038,-0.09,0.082,-0.106,0.058,-0.039,-0.126,,0.126
WARS1 (UniProt G3V227),0.03,0.259,,,,0.459,-0.455,,,0.004,,-0.022,,,,,,,-0.048,
WDR4 isoform 3 (UniProt P57081),-0.157,-0.126,,-0.041,,-0.031,,,,0.08,,,,,,,,,,
VDAC1 (UniProt C9JI87),,-0.052,0.009,-0.03,-0.034,-0.093,,-0.134,-0.052,0.071,,-0.091,-0.506,-0.013,,-0.003,,-0.053,,0.21
XIAP (UniProt P98170),-0.076,-0.157,-0.05,-0.047,-0.045,-0.045,0.035,0,0.019,0,,-0.105,,,,,,-0.049,-0.002,0
